Source: PubChem BioAssay (NCI)
About 83,000 compounds went through this panel and 20% of them were active in at least one assay; those are over-represented in the sample as a whole.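 Testing used 96-well plates and a 48-hour single-concentration exposure. Example: -40 means 40% of the starting cells died.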 Unmarked numbers belong to inactive results. Activity calls are given as the source filed them. How the source made its calls: active means growth percent below 10; inactive means the rest.

Tests used:
Assay in all cases: NCI-60 one-dose screen, 48 h (100 = growth as untreated, 0 = no growth, -100 = all killed)
Conditions in all cases: 10 µM unless noted
SK-MEL-2 melanoma = tested on: SK-MEL-2 melanoma
EKVX NSCLC = tested on: EKVX NSCLC
SN12C renal = tested on: SN12C renal
UO-31 renal = tested on: UO-31 renal
TK-10 renal = tested on: TK-10 renal
ACHN renal = tested on: ACHN renal
CAKI-1 renal = tested on: CAKI-1 renal
A498 renal = tested on: A498 renal
CCRF-CEM leukemia = tested on: CCRF-CEM leukemia
MOLT-4 leukemia = tested on: MOLT-4 leukemia
SR leukemia = tested on: SR leukemia
OVCAR-8 ovarian = tested on: OVCAR-8 ovarian
OVCAR-5 ovarian = tested on: OVCAR-5 ovarian
OVCAR-4 ovarian = tested on: OVCAR-4 ovarian
SK-OV-3 ovarian = tested on: SK-OV-3 ovarian
IGROV1 ovarian = tested on: IGROV1 ovarian
OVCAR-3 ovarian = tested on: OVCAR-3 ovarian
HS 578T breast = tested on: HS 578T breast
NCI/ADR-RES ovarian = tested on: NCI/ADR-RES ovarian
RPMI-8226 leukemia = tested on: RPMI-8226 leukemia

Compound	growth (SK-MEL-2 melanoma)	growth (EKVX NSCLC)	growth (SN12C renal)	growth (UO-31 renal)	growth (TK-10 renal)	growth (ACHN renal)	growth (CAKI-1 renal)	growth (A498 renal)	growth (CCRF-CEM leukemia)	growth (MOLT-4 leukemia)	growth (SR leukemia)	growth (OVCAR-8 ovarian)	growth (OVCAR-5 ovarian)	growth (OVCAR-4 ovarian)	growth (SK-OV-3 ovarian)	growth (IGROV1 ovarian)	growth (OVCAR-3 ovarian)	growth (HS 578T breast)	growth (NCI/ADR-RES ovarian)	growth (RPMI-8226 leukemia)
C=C1CCC2C3(C)COC(C)(C)OC3CCC2(C)C1C/C=C1/C(=O)OCC1Oc1ccccc1OC (stereo unspecified)	95.6%	96.5%	84.2%	83.5%	139%	79.9%	90.6%	110%	13.3%	77.7%	28.9%	81.1%	101%	60.7%	114%	76.2%	31.3%	113%	85.6%	
CC(NNC(C)c1ccccc1)c1ccccc1 (stereo unspecified)	110%	97.2%	116%	93.1%	105%	108%	89%	97.9%	118%	113%	91.9%		107%	112%		117%	118%	128%		97.8%
CN(C)CCCN(c1nc(C(Cl)(Cl)Cl)ns1)c1nc(C(Cl)(Cl)Cl)ns1	47%	55.1%	41.8%	-84.7% (active)	63.5%	54.6%	43.9%	73.7%	30.3%	3.33% (active)	17.1%	55.3%	66.5%		86.6%	36.6%	31.7%	46%	48.8%	9.37% (active)
COc1ccc(/C=N\NC(=O)CN2CCN(c3cc4c(cc3F)c(=O)c(C(=O)N/N=C/c3ccc(OC)c(OC)c3)cn4C3CC3)CC2)cc1OC	-24.8% (active)	55%	-8.5% (active)	85%	65.1%	102%	88.2%	89.1%	9.85% (active)	5.8% (active)	3.52% (active)		26.4%	-2.98% (active)		4.1% (active)	-5.57% (active)		100%	4.84% (active)
O=[N+]([O-])c1ccc(C(c2ccccc2)c2ccccc2)cc1	110%	94.8%	92%	80.4%	96.4%	90.3%	83.1%	91.3%	97.8%	95.2%	90.8%	107%	96.6%		102%	84.4%	98.9%	109%	88.8%	98.1%
COc1cc(/C=C/C(=O)c2c(C)nc3ccccc3c2C)ccc1OCCCCOc1cc2c(cc1OC)C(=O)N1CCC[C@H]1C=N2	-100% (active)	-26% (active)	-29.6% (active)	-93.9% (active)	-48.4% (active)	-80.7% (active)	-34.5% (active)	-84.5% (active)	-36.8% (active)	-44.7% (active)	-25.1% (active)	-7.99% (active)	-59.6% (active)		-50.1% (active)	-100% (active)	-57.1% (active)		43.9%	-61.2% (active)
CN(C)CCOC(=O)Nc1ccccc1Cl	118%	115%	104%	86.6%	106%	108%	97.7%	112%	93.4%	99.2%	104%	109%	121%		115%	106%	121%	115%	105%	93.1%
CC(=O)OC[C@]12CC[C@H]3[C@@H](C[C@H]4O[C@]45CC=CC(=O)[C@]35C)[C@]1(O)CC[C@@]2(O)[C@@](C)(O)C1CC(C)=C(C)C(=O)O1 (stereo partly specified)	-22.6% (active)	-14.1% (active)	-39.2% (active)	-18.5% (active)	-55% (active)	-64.1% (active)	-63.7% (active)	-76.2% (active)	-8.89% (active)	7.75% (active)	10.4%	7.69% (active)	-24.1% (active)		-13.1% (active)	-55.1% (active)	-23.7% (active)	-1.18% (active)	38.9%	-19.6% (active)
Nc1nc(-c2ccccc2)c(CCCOc2ccc(NC(=O)CBr)cc2)c(=O)[nH]1	101%	117%	91.5%	71%	102%	96.2%	106%	103%	29.1%	96.1%	117%		104%	92.1%	125%	125%		99.1%	106%	112%
N=c1ccc2nc3ccc(N)cc3sc-2c1	50.9%	47.9%	6.7% (active)	69.1%	11.9%	55.2%	46.4%	70.6%	21.3%	8.58% (active)	38.2%	13.5%	48.1%		58.4%	40.6%	0.418% (active)	51.9%	9.73% (active)	30%
CCN(CC)CCC(CNc1c2ccc(Cl)cc2nc2ccc(OC)cc12)c1ccccc1 (stereo unspecified)	-71.2% (active)	52.1%	16.8%	-95.2% (active)	-11% (active)	-95% (active)	-40.5% (active)	88.8%	0.732% (active)	-7.09% (active)	-6.4% (active)	-15.1% (active)	-9.48% (active)		35.3%	-10.5% (active)	-30.5% (active)	-27.6% (active)	-1.8% (active)	-23.6% (active)
COc1cc2c(cc1O)CCN1C[C@@H](CC(C)C)[C@@H](O)C[C@@H]21	98.1%	95.3%	94.3%	88.4%	97%	103%	91.4%	107%	107%	95.4%	103%	101%	94.3%		107%		108%	114%	98.2%	92.5%
CC(C)(C)n1cc(-c2ccnc(NCCCNS(=O)(=O)c3ccc(F)cc3)c2)c(-c2cccc(O)c2)n1	52.2%	49.8%	53.4%	59.4%	97.6%	38.2%	55%	59%	35.7%	34.2%	13.8%	51.5%	65%	53.9%	83.8%	51.1%	56.1%	52.4%	53%	
COc1ccc(C2NN=C3c4ccccc4CCC32)cc1 (stereo unspecified)	78.1%	64.3%	84.4%	54.1%	76.4%	93.4%	21.9%	58.2%	13.4%	16.8%	3.17% (active)		90.5%	71.4%	77%	16.8%	37.6%	62.3%	29.9%	21.7%
O=[N+]([O-])c1cccc(-c2nc3sccn3c2-c2ccnc(NCCCNS(=O)(=O)c3ccc(C(F)(F)F)cc3)n2)c1	25.3%	38.1%	35.4%	12.5%	73.6%	22.6%	21.1%	25%	14.5%	7.2% (active)	37.5%		90.6%	15.2%	71.9%	25.6%	28.7%	63.3%	8.78% (active)	-4.61% (active)
CC[N+](CC)=c1cc2oc3cc(N(C)C)ccc3nc-2cc1C	19.4%	3.38% (active)	6.42% (active)	39.6%	54.6%	73%	46.7%	99.2%	28.2%	21.8%	59%	8.33% (active)	-27.6% (active)		59.9%	-56.4% (active)	-55.6% (active)	89.1%	79.3%	45.3%
CCOC(=O)CN1/C(=N/c2sc3c(c2C(=O)OCC)CCN(C(=O)OCC)C3)SC(=O)/C1=C\C(=O)OC	97.9%	93.1%	85.7%	73.6%	99%	95%	86.6%	93.3%	27.7%	53.8%	29.8%		89.9%	86.8%	111%	92.1%	92.1%	82.7%	87%	-28.8% (active)
